Data from the supplement of paper PMC11732987, “Enantioselective OTUD7B fragment discovery through chemoproteomics screening and high-throughput optimisation” (Communications Chemistry, 2025).

Assays:
Assay in all cases: log2 ratio of Biotin-Ahx-Ub-VS probe labelling (compound/DMSO); higher = less target engagement, active = hit call of the paper (q ≤ 0.05, log2 ratio ≤ -1)
Conditions in all cases: treatment time: 3 h
[1] = compound: ClCC(=O)N[C@H]1CCCc2ccccc12
Outline: (§1)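 These values are averaged ratios of compound to vehicle, tested by unpaired t-test. HEK293T lysate (495 µg per sample) was preincubated in triplicate with compound across a concentration series or vehicle for 3 h and then with Biotin-Ahx-Ub-VS at 0.5 µM final for 1 h. Deubiquitinases carrying the probe were NeutrAvidin-enriched, digested with LysC and trypsin, and measured by diaPASEF LC-MS/MS. Ratios are expressed as log2 from global-median-normalised Spectronaut label-free quantities, and only proteins with two or more unique peptides were included.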

[2] = compound: CCC1N(CCc2cc(OC)c(Cl)cc12)C(=O)CCl
Outline: (§2)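 HEK293T lysate (495 µg per sample, in Tris/CHAPS/IGEPAL buffer with protease inhibitors) was exposed in triplicate to compound at 50 or 200 µM, or to DMSO, for 3 h, then to Biotin-Ahx-Ub-VS (0.5 µM final) for 1 h. The labelled DUBs were enriched on NeutrAvidin, digested with LysC and trypsin, and analysed by diaPASEF LC-MS/MS. Average base-two log ratios of compound over DMSO came from median-normalised label-free quantities by unpaired t-test. Only proteins with at least 2 unique peptides were used.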

[3] = compound: CCCC1N(CCc2cc(OC)c(OC)cc12)C(=O)CCl
Outline: as §2

[4] = compound: CCC1N(CCc2sccc12)C(=O)CCl
Outline: as §2

[5] = compound: CN1c2ccccc2C(CS1(=O)=O)NC(=O)CCl
Outline: as §2

[6] = compound: Cl.ClCC(=O)N1CCc2ncncc2C1
Outline: as §2

[7] = compound: Cl.Cn1ncc2C(CCCc12)NC(=O)CCl
Outline: as §2

[8] = compound: ClCC(=O)NC1CCOc2ccccc12
Outline: as §2

[9] = compound: ClCC(=O)NC1CCCc2ccccc12
Outline: as §1

[10] = compound: ClCC(=O)N[C@@H]1CCCc2ccccc12
Outline: as §1

Measured: log2 ratio of Biotin-Ahx-Ub-VS probe labelling

OTUB1 (UniProt Q96FW1)
UniProt Q96FW1, sequence (Q96FW1 whole entry): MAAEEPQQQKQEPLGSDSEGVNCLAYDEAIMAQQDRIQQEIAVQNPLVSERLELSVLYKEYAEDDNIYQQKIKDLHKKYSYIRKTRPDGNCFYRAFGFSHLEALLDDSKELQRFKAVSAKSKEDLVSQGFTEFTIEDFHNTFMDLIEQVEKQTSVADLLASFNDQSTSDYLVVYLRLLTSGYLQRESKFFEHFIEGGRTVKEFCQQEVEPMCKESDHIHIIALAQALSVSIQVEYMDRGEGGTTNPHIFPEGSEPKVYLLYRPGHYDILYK
inactive: [1]; compound concentration: 3.13uM -0.28 | [1]; compound concentration: 6.25uM -0.301 | [1]; compound concentration: 12.5uM -0.188 | [1]; compound concentration: 25uM -0.119 | [1]; compound concentration: 50uM -0.16 | [1]; compound concentration: 100uM -0.00187 | [1]; compound concentration: 200uM -0.123 | [2]; compound concentration: 50uM 0.198 | [2]; compound concentration: 200uM -0.422 | [3]; compound concentration: 50uM -0.107 | [3]; compound concentration: 200uM -0.0707

YOD1 (UniProt Q5VVQ6)
UniProt Q5VVQ6, sequence (Q5VVQ6 whole entry): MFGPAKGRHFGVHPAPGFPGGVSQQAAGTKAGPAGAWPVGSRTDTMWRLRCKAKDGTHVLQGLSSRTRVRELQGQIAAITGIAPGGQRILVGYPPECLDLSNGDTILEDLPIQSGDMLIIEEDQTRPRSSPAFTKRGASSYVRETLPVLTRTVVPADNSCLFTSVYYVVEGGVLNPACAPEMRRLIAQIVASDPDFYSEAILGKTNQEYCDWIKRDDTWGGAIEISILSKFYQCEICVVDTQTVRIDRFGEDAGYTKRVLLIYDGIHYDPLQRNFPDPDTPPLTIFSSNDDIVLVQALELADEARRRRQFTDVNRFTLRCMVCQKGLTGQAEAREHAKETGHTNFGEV
inactive: [4]; compound concentration: 50uM -0.141 | [4]; compound concentration: 200uM -0.171 | [5]; compound concentration: 50uM -0.237 | [5]; compound concentration: 200uM -0.218 | [6]; compound concentration: 50uM -0.0162 | [6]; compound concentration: 200uM -0.45 | [7]; compound concentration: 50uM 0.0347 | [7]; compound concentration: 200uM -0.0749 | [8]; compound concentration: 50uM -0.0482 | [8]; compound concentration: 200uM 0.0949 | [9]; compound concentration: 0.78uM -0.286 | [9]; compound concentration: 1.56uM -0.115 | [9]; compound concentration: 3.13uM -0.302 | [9]; compound concentration: 6.25uM -0.266 | [9]; compound concentration: 12.5uM -0.478 | [9]; compound concentration: 25uM -0.333 | [9]; compound concentration: 50uM -0.142 | [9]; compound concentration: 100uM -0.14 | [9]; compound concentration: 200uM -0.258 | [10]; compound concentration: 0.78uM -0.469 | [10]; compound concentration: 1.56uM -0.274 | [10]; compound concentration: 3.13uM -0.434 | [10]; compound concentration: 6.25uM -0.346 | [10]; compound concentration: 12.5uM -0.221 | [10]; compound concentration: 25uM -0.268 | [10]; compound concentration: 50uM -0.264 | [10]; compound concentration: 100uM -0.248 | [10]; compound concentration: 200uM -0.262 | [1]; compound concentration: 0.78uM -0.197 | [1]; compound concentration: 1.56uM -0.309 | [1]; compound concentration: 3.13uM -0.298 | [1]; compound concentration: 6.25uM -0.173 | [1]; compound concentration: 12.5uM -0.186 | [1]; compound concentration: 25uM -0.167 | [1]; compound concentration: 50uM -0.0663 | [1]; compound concentration: 100uM -0.169 | [1]; compound concentration: 200uM -0.282 | [2]; compound concentration: 50uM 0.213 | [2]; compound concentration: 200uM -0.308 | [3]; compound concentration: 50uM -0.12 | [3]; compound concentration: 200uM -0.312

USP4 (UniProt Q13107)
UniProt Q13107, sequence (Q13107 whole entry): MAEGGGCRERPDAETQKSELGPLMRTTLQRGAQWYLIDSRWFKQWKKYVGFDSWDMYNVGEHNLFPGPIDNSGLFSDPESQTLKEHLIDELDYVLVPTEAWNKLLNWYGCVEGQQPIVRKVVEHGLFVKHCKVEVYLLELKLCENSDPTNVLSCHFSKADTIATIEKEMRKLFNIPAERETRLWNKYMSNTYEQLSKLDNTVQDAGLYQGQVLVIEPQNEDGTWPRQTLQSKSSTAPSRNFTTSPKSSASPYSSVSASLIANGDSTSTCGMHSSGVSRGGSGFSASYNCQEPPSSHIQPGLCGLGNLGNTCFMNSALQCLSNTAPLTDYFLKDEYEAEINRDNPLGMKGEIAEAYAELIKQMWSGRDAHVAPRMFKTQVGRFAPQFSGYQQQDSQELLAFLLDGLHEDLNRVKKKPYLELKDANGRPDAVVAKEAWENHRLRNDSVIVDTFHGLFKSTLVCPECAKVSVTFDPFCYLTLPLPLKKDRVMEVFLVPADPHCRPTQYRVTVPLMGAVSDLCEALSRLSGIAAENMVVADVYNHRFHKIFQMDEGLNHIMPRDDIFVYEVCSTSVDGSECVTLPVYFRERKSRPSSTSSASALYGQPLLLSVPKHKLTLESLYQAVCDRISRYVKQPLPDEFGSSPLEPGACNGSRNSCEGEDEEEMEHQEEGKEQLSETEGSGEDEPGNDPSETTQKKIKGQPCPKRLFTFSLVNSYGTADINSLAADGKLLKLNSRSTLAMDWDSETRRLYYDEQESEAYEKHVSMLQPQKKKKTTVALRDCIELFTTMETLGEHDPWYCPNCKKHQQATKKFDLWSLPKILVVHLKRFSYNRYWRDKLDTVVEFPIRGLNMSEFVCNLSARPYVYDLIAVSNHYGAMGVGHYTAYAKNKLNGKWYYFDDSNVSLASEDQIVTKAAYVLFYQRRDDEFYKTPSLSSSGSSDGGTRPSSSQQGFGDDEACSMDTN
active: [6]; compound concentration: 200uM -1.33 | [2]; compound concentration: 50uM -1.04
inactive: [4]; compound concentration: 50uM -0.339 | [4]; compound concentration: 200uM -0.482 | [5]; compound concentration: 50uM -0.215 | [5]; compound concentration: 200uM 0.178 | [6]; compound concentration: 50uM -0.548 | [7]; compound concentration: 50uM -0.0561 | [7]; compound concentration: 200uM 0.256 | [8]; compound concentration: 50uM 0.078 | [8]; compound concentration: 200uM -0.359 | [9]; compound concentration: 0.78uM 0.169 | [9]; compound concentration: 1.56uM 0.0194 | [9]; compound concentration: 3.13uM 0.211 | [9]; compound concentration: 6.25uM 0.184 | [9]; compound concentration: 12.5uM 0.134 | [9]; compound concentration: 25uM 0.0663 | [9]; compound concentration: 50uM -0.0777 | [9]; compound concentration: 100uM -0.146 | [9]; compound concentration: 200uM 0.149 | [10]; compound concentration: 0.78uM 0.155 | [10]; compound concentration: 1.56uM 0.0643 | [10]; compound concentration: 3.13uM 0.0496 | [10]; compound concentration: 6.25uM -0.232 | [10]; compound concentration: 12.5uM -0.312 | [10]; compound concentration: 25uM 0.121 | [10]; compound concentration: 50uM -0.0633 | [10]; compound concentration: 100uM 0.0515 | [10]; compound concentration: 200uM -0.637 | [1]; compound concentration: 0.78uM 0.0773 | [1]; compound concentration: 1.56uM 0.0727 | [1]; compound concentration: 3.13uM 0.172 | [1]; compound concentration: 6.25uM -0.243 | [1]; compound concentration: 12.5uM 0.0883 | [1]; compound concentration: 25uM -0.0943 | [1]; compound concentration: 50uM 0.0929 | [1]; compound concentration: 100uM -0.0812 | [1]; compound concentration: 200uM -0.126 | [2]; compound concentration: 200uM 0.334 | [3]; compound concentration: 50uM -0.121 | [3]; compound concentration: 200uM -0.75

USP36 (UniProt Q9P275)
UniProt Q9P275, sequence (Q9P275 whole entry): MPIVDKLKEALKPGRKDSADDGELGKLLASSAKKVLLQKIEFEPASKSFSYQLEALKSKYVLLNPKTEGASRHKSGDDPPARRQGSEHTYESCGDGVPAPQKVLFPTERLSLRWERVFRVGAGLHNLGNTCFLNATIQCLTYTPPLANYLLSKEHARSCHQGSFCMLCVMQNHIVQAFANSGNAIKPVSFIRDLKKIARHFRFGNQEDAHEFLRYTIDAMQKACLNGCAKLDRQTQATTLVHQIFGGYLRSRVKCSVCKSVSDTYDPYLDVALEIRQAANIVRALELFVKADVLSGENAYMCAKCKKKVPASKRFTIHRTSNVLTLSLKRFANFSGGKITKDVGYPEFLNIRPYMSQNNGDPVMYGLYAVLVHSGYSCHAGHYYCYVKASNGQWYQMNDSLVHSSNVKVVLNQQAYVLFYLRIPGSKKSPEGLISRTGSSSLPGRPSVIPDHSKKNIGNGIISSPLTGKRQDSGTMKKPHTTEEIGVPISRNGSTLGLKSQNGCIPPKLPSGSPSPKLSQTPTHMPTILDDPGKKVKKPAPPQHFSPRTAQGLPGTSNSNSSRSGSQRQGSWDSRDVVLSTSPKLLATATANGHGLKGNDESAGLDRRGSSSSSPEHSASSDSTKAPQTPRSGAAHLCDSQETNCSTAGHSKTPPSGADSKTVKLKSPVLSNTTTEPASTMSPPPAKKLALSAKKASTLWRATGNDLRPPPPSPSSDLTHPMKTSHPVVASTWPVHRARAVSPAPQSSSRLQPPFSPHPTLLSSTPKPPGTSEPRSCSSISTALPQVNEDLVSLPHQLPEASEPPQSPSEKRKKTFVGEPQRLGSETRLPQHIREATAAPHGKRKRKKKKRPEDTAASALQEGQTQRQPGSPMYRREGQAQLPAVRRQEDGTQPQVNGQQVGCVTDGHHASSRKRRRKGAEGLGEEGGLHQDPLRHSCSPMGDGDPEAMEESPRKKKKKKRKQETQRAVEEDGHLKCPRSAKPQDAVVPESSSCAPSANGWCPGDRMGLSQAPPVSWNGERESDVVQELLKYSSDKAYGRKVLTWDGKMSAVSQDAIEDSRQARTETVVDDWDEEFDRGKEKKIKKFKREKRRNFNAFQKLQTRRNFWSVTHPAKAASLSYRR
inactive: [4]; compound concentration: 50uM 0.0835 | [4]; compound concentration: 200uM 0.229 | [5]; compound concentration: 50uM -0.127 | [5]; compound concentration: 200uM -0.0119 | [6]; compound concentration: 50uM -0.031 | [6]; compound concentration: 200uM -0.0419 | [7]; compound concentration: 50uM -0.145 | [7]; compound concentration: 200uM 0.158 | [8]; compound concentration: 50uM -0.121 | [8]; compound concentration: 200uM 0.283 | [9]; compound concentration: 0.78uM 0.0108 | [9]; compound concentration: 1.56uM -0.0128 | [9]; compound concentration: 3.13uM -0.0405 | [9]; compound concentration: 6.25uM -0.0421 | [9]; compound concentration: 12.5uM -0.0282 | [9]; compound concentration: 25uM -0.0131 | [9]; compound concentration: 50uM -0.0217 | [9]; compound concentration: 100uM -0.0954 | [9]; compound concentration: 200uM -0.112 | [10]; compound concentration: 0.78uM 0.107 | [10]; compound concentration: 1.56uM -0.0192 | [10]; compound concentration: 3.13uM 0.083 | [10]; compound concentration: 6.25uM 0.157 | [10]; compound concentration: 12.5uM 0.0169 | [10]; compound concentration: 25uM 0.092 | [10]; compound concentration: 50uM -0.0214 | [10]; compound concentration: 100uM 0.019 | [10]; compound concentration: 200uM -0.0674 | [1]; compound concentration: 0.78uM -0.0951 | [1]; compound concentration: 1.56uM 0.0305 | [1]; compound concentration: 3.13uM 0.102 | [1]; compound concentration: 6.25uM -0.0246 | [1]; compound concentration: 12.5uM -0.0557 | [1]; compound concentration: 25uM -0.0153 | [1]; compound concentration: 50uM -0.0239 | [1]; compound concentration: 100uM -0.0145 | [1]; compound concentration: 200uM 0.0455 | [2]; compound concentration: 50uM -0.334 | [2]; compound concentration: 200uM -0.141 | [3]; compound concentration: 50uM -0.272 | [3]; compound concentration: 200uM -0.0152

USP14 (UniProt P54578)
UniProt P54578, sequence (P54578 whole entry): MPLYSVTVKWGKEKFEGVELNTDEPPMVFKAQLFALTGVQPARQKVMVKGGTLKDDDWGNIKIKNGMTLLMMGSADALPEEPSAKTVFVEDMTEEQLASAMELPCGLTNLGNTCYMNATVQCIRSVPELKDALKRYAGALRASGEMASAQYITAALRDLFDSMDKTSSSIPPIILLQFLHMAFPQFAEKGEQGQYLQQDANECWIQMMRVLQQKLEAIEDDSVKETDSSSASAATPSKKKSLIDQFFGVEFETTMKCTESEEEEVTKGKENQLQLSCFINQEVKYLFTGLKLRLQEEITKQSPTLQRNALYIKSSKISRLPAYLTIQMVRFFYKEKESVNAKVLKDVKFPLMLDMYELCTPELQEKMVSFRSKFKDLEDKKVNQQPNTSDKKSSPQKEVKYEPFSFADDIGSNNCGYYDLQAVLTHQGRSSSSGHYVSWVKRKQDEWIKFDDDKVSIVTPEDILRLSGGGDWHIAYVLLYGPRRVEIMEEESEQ
inactive: [4]; compound concentration: 50uM -0.3 | [4]; compound concentration: 200uM -0.357 | [5]; compound concentration: 50uM -0.167 | [5]; compound concentration: 200uM -0.105 | [6]; compound concentration: 50uM 0.049 | [6]; compound concentration: 200uM -0.23 | [7]; compound concentration: 50uM 0.132 | [7]; compound concentration: 200uM 0.0271 | [8]; compound concentration: 50uM -0.194 | [8]; compound concentration: 200uM -0.0567 | [9]; compound concentration: 0.78uM -0.378 | [9]; compound concentration: 1.56uM -0.128 | [9]; compound concentration: 3.13uM -0.334 | [9]; compound concentration: 6.25uM -0.143 | [9]; compound concentration: 12.5uM -0.315 | [9]; compound concentration: 25uM -0.455 | [9]; compound concentration: 50uM -0.285 | [9]; compound concentration: 100uM -0.509 | [9]; compound concentration: 200uM -0.231 | [10]; compound concentration: 0.78uM -0.393 | [10]; compound concentration: 1.56uM -0.0826 | [10]; compound concentration: 3.13uM -0.368 | [10]; compound concentration: 6.25uM -0.447 | [10]; compound concentration: 12.5uM -0.296 | [10]; compound concentration: 25uM -0.25 | [10]; compound concentration: 50uM -0.116 | [10]; compound concentration: 100uM -0.289 | [10]; compound concentration: 200uM -0.289 | [1]; compound concentration: 0.78uM -0.158 | [1]; compound concentration: 1.56uM -0.187 | [1]; compound concentration: 3.13uM -0.308 | [1]; compound concentration: 6.25uM -0.249 | [1]; compound concentration: 12.5uM -0.442 | [1]; compound concentration: 25uM -0.253 | [1]; compound concentration: 50uM -0.322 | [1]; compound concentration: 100uM -0.332 | [1]; compound concentration: 200uM -0.157 | [2]; compound concentration: 50uM -0.071 | [2]; compound concentration: 200uM -0.127 | [3]; compound concentration: 50uM -0.132 | [3]; compound concentration: 200uM 0.0879
